Test results published in PubChem BioAssay (Tox21).
Inconclusive results are not listed. Activity calls are given as the source filed them. Unless noted, calls follow the shape of the dose curve; as a rule, active = well fitted curve in the direction sought with a large enough effect in the repeat runs; inconclusive = weak or mixed curves; inactive = no such curve, though single readings can be large; an effect the other way counts as inactive or inconclusive.

Experiments:
[1] = qHTS assay to identify small molecule antagonists of the estrogen receptor alpha (ER-alpha) signaling pathway using the BG1 cell line in the presence of 0.1 nM 17-beta-estradiol - cell viability counter screen (AID 1259241); also: nearly all actives have a fitted effect of over 40% in size; also: potency is read from the fitted curve at half-maximal effect
How it was run: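 Cytotoxicity counter-screen: live-cell protease activity measured by fluorescence (30 min reagent step) in the same wells. Cells were VM7Luc4E2 with endogenous ER-alpha and ERE-driven luciferase, treated 22 hr at 37C alongside 0.1 nM 17beta-estradiol final.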

[2] = qHTS assay to identify small molecule HDAC inhibitors (AID 1259364); also: potency is read from the fitted curve at half-maximal effect;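 also: wild-type HCT-116 cells with endogenous class I/II HDAC activity; nearly all actives have a fitted effect of over 45% in size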; as to activity change, negative = inhibition: top concentration of the series differs between compounds
How it was run: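 Screening used wild-type human colon HCT-116 cells incubated overnight, dosed with compounds for 2 hours, and assayed with a homogeneous luminogenic HDAC I/II reagent for 30 minutes at room temperature.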

[3] = qHTS assay to identify small molecule agonists of the sonic hedgehog signaling (Shh) pathway (AID 1259368; calls by dose curve;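 also: NIH/3T3-derived 3T3Gli1-Luc cells carrying a stable Gli1-driven firefly luciferase reporter; series mostly up to about 92 µM; nearly all actives have a fitted effect of over 15% in size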)
How it was run: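 Hedgehog pathway agonism scored by increased firefly luciferase luminescence in 3T3Gli1-Luc cells treated 24 hr at 37 C; detection used a 30 min room-temperature reagent incubation.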

[4] = qHTS assay to identify small molecule antagonists of the sonic hedgehog signaling (Shh) pathway (AID 1259369; calls by dose curve; also: nearly all actives have a fitted effect of over 45% in size; also: potency is read from the fitted curve at half-maximal effect)
How it was run: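 NIH/3T3 stable Gli1-Luc clone, 2,000 cells/well, 4hr settle; cpd + conditioned medium 24hr; Luc reagent 30min RT; luminescence.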

[5] = molecular target: Estrogen receptor beta (Homo sapiens) (UniProt Q92731); experiment: qHTS assay to identify small molecule agonists of the estrogen receptor beta (ER-beta) signaling pathway (AID 1259377; active = well fitted activation curve with a large enough effect in the signal ratio in the repeat runs, not every such curve was filed as active; the % refers to the signal ratio)
Sequence of Estrogen receptor beta (Homo sapiens) (Q92731 whole entry, looked up): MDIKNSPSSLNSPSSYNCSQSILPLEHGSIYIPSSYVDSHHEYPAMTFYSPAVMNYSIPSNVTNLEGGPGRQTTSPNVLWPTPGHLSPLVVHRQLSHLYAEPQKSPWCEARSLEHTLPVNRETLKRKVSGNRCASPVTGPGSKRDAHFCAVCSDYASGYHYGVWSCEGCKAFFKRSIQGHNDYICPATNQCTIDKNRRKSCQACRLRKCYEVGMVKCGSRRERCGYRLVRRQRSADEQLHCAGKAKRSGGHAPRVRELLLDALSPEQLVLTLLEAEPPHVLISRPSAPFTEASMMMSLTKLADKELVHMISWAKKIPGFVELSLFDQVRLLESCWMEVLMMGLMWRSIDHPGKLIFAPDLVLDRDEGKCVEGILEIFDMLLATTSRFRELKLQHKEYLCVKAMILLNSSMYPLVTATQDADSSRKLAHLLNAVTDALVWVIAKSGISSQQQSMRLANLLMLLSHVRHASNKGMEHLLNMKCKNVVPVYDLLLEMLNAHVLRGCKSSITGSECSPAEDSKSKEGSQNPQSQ
How it was run: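 Ratiometric beta-lactamase FRET read-out came after 2 h substrate loading at room temperature. It followed 16 h compound treatment at 37C of GripTite HEK293T cells carrying a UAS-bla reporter, plated in 2% charcoal-stripped FBS medium.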

[6] = qHTS assay to identify small molecule agonists of the estrogen receptor beta (ER-beta) signaling pathway - cell viability counter screen (AID 1259380); also: nearly all actives have a fitted effect of over 30% in size; also: potency is read from the fitted curve at half-maximal effect
How it was run: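 Measured: luminescence from CellTiter-Glo after 30 min at room temperature, added to wells already read for the LiveBLAzer FRET reporter (2 hr substrate); ER-beta-UAS-bla HEK293T cells had 16 hr compound treatment at 37C, 5% CO2.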

[7] = qHTS assay to identify small molecule antagonists of the estrogen receptor beta (ER-beta) signaling pathway - cell viability counter screen (AID 1259382); also: nearly all actives have a fitted effect of over 55% in size; also: potency is read from the fitted curve at half-maximal effect; as to activity change, negative = cytotoxicity: series mostly up to about 92 µM
How it was run: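 Readout: luminescence, CellTiter-Glo, same wells as bla assay. System: ER-beta-UAS-bla GripTite HEK293T, 2% charcoal-stripped FBS. Exposure: compounds plus 1nM 17-beta-estradiol, 16 hr, 37C.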

[8] = molecular target: Estrogen receptor (Homo sapiens) (UniProt P03372); experiment: qHTS assay to identify small molecule agonists of the estrogen receptor alpha (ER-alpha) signaling pathway in the presence of an antagonist (AID 1259383; calls by dose curve; also: top concentration of the series differs between compounds; nearly all actives have a fitted effect of over 15% in size)
Sequence of Estrogen receptor (Homo sapiens) (P03372 whole entry, looked up): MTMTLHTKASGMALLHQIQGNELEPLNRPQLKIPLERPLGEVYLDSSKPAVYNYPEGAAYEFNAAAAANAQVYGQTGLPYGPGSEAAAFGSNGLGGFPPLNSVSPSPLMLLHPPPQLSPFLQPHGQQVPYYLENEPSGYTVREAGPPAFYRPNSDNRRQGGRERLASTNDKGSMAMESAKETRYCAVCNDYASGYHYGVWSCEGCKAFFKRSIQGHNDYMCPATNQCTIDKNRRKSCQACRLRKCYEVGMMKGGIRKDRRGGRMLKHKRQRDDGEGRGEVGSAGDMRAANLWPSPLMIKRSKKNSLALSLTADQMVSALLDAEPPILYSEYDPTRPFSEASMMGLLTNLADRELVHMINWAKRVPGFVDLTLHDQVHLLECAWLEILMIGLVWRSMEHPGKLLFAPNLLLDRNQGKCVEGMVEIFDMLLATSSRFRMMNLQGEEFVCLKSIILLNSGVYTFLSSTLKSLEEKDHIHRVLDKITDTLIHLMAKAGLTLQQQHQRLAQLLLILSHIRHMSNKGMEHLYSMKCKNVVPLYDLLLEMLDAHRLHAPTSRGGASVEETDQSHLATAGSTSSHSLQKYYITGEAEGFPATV
How it was run: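 Quantitative HTS confirmation: compounds titrated at 15 concentrations onto estrogen-deprived VM7Luc4E2 cells carrying a four-ERE luciferase construct, with ICI-182,780 present at 10.0nM final. Signal is luminescence after 22hr exposure.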

[9] = molecular target: Thyrotropin receptor (Homo sapiens) (UniProt P16473); experiment: qHTS assay to identify small molecule antagonists of the thyroid stimulating hormone receptor (TSHR) signaling pathway (AID 1259385; calls by dose curve; also: nearly all actives have a fitted effect of over 20% in size; also: potency is read from the fitted curve at half-maximal effect)
Sequence of Thyrotropin receptor (Homo sapiens) (P16473 whole entry, looked up): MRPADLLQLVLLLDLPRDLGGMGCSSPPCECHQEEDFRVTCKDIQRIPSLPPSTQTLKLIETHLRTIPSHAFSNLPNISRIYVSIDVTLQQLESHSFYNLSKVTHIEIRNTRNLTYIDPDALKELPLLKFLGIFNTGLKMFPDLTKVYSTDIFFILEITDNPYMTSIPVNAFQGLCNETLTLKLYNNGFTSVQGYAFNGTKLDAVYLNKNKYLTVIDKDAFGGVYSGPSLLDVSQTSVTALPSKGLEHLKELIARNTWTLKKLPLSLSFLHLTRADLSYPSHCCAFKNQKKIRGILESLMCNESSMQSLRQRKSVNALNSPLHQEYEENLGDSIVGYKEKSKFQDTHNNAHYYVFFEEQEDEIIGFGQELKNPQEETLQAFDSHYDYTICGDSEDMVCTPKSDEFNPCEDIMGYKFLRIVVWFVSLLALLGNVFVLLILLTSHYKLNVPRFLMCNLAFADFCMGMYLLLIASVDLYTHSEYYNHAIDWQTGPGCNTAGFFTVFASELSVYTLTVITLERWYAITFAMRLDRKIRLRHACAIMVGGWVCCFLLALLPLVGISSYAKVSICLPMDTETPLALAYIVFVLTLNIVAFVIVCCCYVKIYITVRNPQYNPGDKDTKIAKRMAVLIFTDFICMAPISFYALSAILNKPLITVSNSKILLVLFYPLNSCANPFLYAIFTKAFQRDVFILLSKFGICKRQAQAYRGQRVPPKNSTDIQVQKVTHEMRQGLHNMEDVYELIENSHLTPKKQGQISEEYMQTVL
How it was run: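 TSHR-HEK293 cells were plated and held 18 h at 37C/5% CO2, then given compound plus Ro20-1724 and stimulated with TSH at 1.5 ng/mL final. After 30 min at room temperature, cAMP was detected with cAMP-d2/anti-cAMP-cryptate (1 h) by fluorescence.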

[10] = qHTS assay to identify small molecule phospholipidosis (PLD) inducers (AID 1259344; active = well fitted curve in the direction sought with a large enough effect; an effect the other way counts as inactive or inconclusive)
How it was run: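 Cells (HepG2, 900 per well) attach for 4 h, receive LipidTOX Red and compound together, incubate 24 h at 37 C, are fixed 30 min with paraformaldehyde/Hoechst, then imaged at one site per well.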

[11] = qHTS assay to identify small molecule HDAC inhibitors - cell viability counter screen (AID 1259365); also: nearly all actives have a fitted effect of over 50% in size; also: potency is read from the fitted curve at half-maximal effect; as to activity change, negative = cytotoxicity: series mostly up to about 92 µM
How it was run: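 CellTiter-Glo luminescence (30 min, room temperature) reported viability after a 2 h compound exposure at 37 C. Cells: wild-type HCT-116, 1,500 per well, seeded the night before.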

[12] = qHTS assay to identify small molecule agonists of the sonic hedgehog signaling (Shh) pathway - cell viability counter screen (AID 1259366); also: nearly all actives have a fitted effect of over 50% in size; also: potency is read from the fitted curve at half-maximal effect
How it was run: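 Cytotoxicity counter screen: CellTiter-Fluor reagent added after 23 h compound exposure, then 1 h at 37C and fluorescence read. Cells were 3T3 Gli1-Luc, seeded 2,000 per well and dosed 4 h post-plating.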

[13] = qHTS assay to identify small molecule agonists of the androgen receptor (AR) signaling pathway in the presence of an antagonist - cell viability counter screen (AID 1259379); also: nearly all actives have a fitted effect of over 25% in size; also: potency is read from the fitted curve at half-maximal effect;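 as to activity change, negative = cytotoxicity: MDA-kb2 human breast cancer cells carrying an MMTV luciferase reporter; series mostly up to about 92 µM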
How it was run: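 MDA-kb2 viability measured by CellTiter-Fluor fluorescence in the same wells as the luciferase signal; nilutamide 3.0uM final; 15-point compound titration; 16 hr at 37C.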

[14] = molecular target: Estrogen receptor beta (Homo sapiens) (UniProt Q92731); experiment: qHTS assay to identify small molecule antagonists of the estrogen receptor beta (ER-beta) signaling pathway (AID 1259378; active = well fitted inhibition curve with a large enough effect in the signal ratio in the repeat runs, not every such curve was filed as active; the % refers to the signal ratio; also: potency is read from the fitted curve at half-maximal effect)
How it was run: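 ER-beta-UAS-bla HEK293T (GripTite) cells in 2% charcoal-stripped FBS medium were preincubated 6 hr at 37C, dosed with compound, then stimulated with 1 nM E2 (final) for 16 hr; beta-lactamase reporter read by B/G FRET fluorescence after 2 hr substrate loading.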

[15] = qHTS assay to identify small molecule agonists or antagonists of the thyroid stimulating hormone receptor (TSHR) signaling pathway - wild type cell line counter screen (AID 1259384; calls by dose curve)
How it was run: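 Wild-type HEK293 cells were plated 18 h at 37 C/5% CO2, pin-dosed with compound plus Ro20-1724 medium, held 30 min at room temperature, then given cAMP-d2 and anti-cAMP-cryptate; fluorescence was read after 1 h. Fifteen concentrations, triplicate.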

[16] = molecular target: Estrogen receptor (Homo sapiens) (UniProt P03372); experiment: qHTS assay to identify small molecule antagonists of the estrogen receptor alpha (ER-alpha) signaling pathway using the BG1 cell line in the presence of 0.1 nM 17-beta-estradiol (AID 1259244); also: nearly all actives have a fitted effect of over 50% in size; also: potency is read from the fitted curve at half-maximal effect
How it was run: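 Compounds were tested against 0.1 nM (final) 17beta-estradiol in VM7Luc4E2 cells, which express full-length ER-alpha and an ERE-luciferase reporter; luminescence was recorded following 22 h exposure.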

[17] = molecular target: Androgen receptor (Homo sapiens) (UniProt P10275); experiment: qHTS assay to identify small molecule agonists of the androgen receptor (AR) signaling pathway in the presence of an antagonist (AID 1259381; calls by dose curve; also: nearly all actives have a fitted effect of over 15% in size)
Sequence of Androgen receptor (Homo sapiens) (P10275 whole entry, looked up): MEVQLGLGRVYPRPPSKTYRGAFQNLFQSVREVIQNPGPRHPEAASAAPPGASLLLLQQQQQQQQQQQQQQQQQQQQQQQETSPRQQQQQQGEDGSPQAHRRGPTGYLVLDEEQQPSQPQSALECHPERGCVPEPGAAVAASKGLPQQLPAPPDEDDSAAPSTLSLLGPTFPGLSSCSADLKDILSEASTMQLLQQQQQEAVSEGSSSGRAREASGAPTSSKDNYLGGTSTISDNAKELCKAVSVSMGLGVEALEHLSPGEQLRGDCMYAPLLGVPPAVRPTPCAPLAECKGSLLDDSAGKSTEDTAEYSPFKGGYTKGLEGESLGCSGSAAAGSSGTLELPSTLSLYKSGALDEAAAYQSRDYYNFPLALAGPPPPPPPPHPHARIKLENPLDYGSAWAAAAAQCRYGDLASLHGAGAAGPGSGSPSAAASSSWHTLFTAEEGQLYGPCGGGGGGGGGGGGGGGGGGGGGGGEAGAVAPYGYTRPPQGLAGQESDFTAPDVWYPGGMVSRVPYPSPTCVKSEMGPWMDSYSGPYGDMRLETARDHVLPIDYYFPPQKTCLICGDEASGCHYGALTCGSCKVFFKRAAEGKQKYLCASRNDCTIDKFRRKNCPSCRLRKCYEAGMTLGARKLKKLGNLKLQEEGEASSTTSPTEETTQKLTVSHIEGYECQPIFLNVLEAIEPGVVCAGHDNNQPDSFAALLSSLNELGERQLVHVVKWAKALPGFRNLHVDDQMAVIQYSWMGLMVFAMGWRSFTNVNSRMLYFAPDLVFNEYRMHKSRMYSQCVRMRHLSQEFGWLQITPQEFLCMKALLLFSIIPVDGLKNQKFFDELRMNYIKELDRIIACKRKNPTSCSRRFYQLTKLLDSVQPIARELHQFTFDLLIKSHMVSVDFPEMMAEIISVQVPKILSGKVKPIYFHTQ
How it was run: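 Luminescent ONE-Glo read, 30min at room temperature, follows 16hr compound exposure (15 concentrations) of MDA-kb2 cells at 37C, 0% CO2, with nilutamide added at 3.0uM final.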

[18] = qHTS assay to identify small molecule antagonists of the sonic hedgehog signaling (Shh) pathway - cell viability counter screen (AID 1259367); also: nearly all actives have a fitted effect of over 55% in size; also: potency is read from the fitted curve at half-maximal effect
How it was run: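 Cytotoxicity was assessed in parallel with Shh reporter activity by measuring live-cell protease fluorescence (CellTiter-Fluor) in NIH/3T3 cells stably carrying Gli1-Luc, treated with compound under conditioned medium stimulation for 23 hr plus 1 hr reagent incubation.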
% is scaled to controls: 0 for no effect and ±100 for the full control effect.

CCOc1nc2cccc(C(=O)OC(C)OC(=O)OC3CCCCC3)c2n1Cc1ccc(-c2ccccc2-c2nn[nH]n2)cc1 (configuration not stated)
active: Potency [4] 21.7 µM | Potency [6] 13.7 µM | Potency [7] 19.3 µM
inactive: Potency [1] | Potency [2] | Potency [3] | Potency [5] | Potency [8] | Potency [9]

O=C(Oc1cccc2cccnc12)c1ccccc1
active: Potency [12] 1.5 µM | Potency [6] 10.6 µM
inactive: Potency [1] | Potency [10] | Potency [11] | Potency [3] | Potency [4] | Potency [5] | Potency [13] | Potency [9]

Cc1[nH]cnc1C[C@H]1CCc2c(C)c3ccccc3n2C1=O
inactive: Potency [1] | Potency [2] | Potency [11] | Potency [3] | Potency [5] | outcome [15]
active: Potency [4] 18.9 µM | Potency [14] 29.9 µM | Potency [6] 4.74 µM

CN1CCN(CCC(=O)N2c3ccccc3Sc3ccc(C(F)(F)F)cc32)CC1
active: Potency [4] 3.35 µM | Potency [14] 21.1 µM | Potency [13] 29.8 µM | Potency [6] 13.3 µM | Potency [7] 16.8 µM
inactive: Potency [1] | Potency [16] | Potency [2] | Potency [11] | Potency [3] | Potency [17] | Potency [8] | outcome [15]

NNc1nc(-c2ccccc2)cs1
inactive: Potency [1] | Potency [16] | Potency [11] | Potency [12] | Potency [18] | Potency [3] | Potency [4] | Potency [5] | outcome [15]
active: Potency [6] 25 µM

Nc1ccc2cc(S(=O)(=O)O)cc(O)c2c1N=Nc1ccccc1C(F)(F)F
active: Potency [1] 30.6 µM
inactive: Potency [2] | Potency [11] | Potency [3] | Potency [4] | Potency [5] | Potency [14] | Potency [6] | Potency [7]

CNc1ccc(O)cc1
inactive: Potency [3]
active: Potency [1] 21.6 µM | Potency [11] 48.5 µM | Potency [12] 12.2 µM | Potency [18] 15.3 µM | Potency [13] 61 µM | Potency [6] 30.6 µM | Potency [7] 61 µM

CC(NN)c1ccccc1 (configuration not stated)
inactive: activity change, negative = cytotoxicity [1] 6.27% [at 19 µM] | Potency [10] | activity change, negative = inhibition [2] 0.741% [at 19 µM] | activity change, negative = cytotoxicity [11] 0.995% [at 19 µM] | viability change, negative = cytotoxic [12] 2.68% [at 19 µM] | Potency [18] | activity change [3] 1.23% [at 18.9 µM, stronger effect = higher value] | activity change, negative = inhibition [4] 19.3% [at 19 µM] | activity change, negative = cytotoxicity [13] -0.324% [at 19 µM] | activity change, negative = cytotoxicity [6] -2.17% [at 19 µM] | activity change, negative = cytotoxicity [7] 1.73% [at 19 µM] | cAMP activity change [15] 0.522% [at 18.9 µM] | activity change, negative = inhibition [9] -2.3% [at 19 µM]

CC[C@H]1O[C@]2(CC[C@@H]1C)C[C@@H]1C[C@@H](C/C=C(\C)C[C@@H](C)/C=C/C=C3\CO[C@@H]4[C@H](O)C(C)=C[C@@H](C(=O)O1)[C@]34O)O2
inactive: Potency [1] | Potency [2] | Potency [11] | Potency [18] | Potency [3] | Potency [4] | Potency [8] | Potency [9]
active: Potency [13] 60.6 µM | Potency [6] 24.1 µM

CSc1ccc2c(c1)C(N1CCN(C)CC1)Cc1ccccc1S2 (configuration not stated)
inactive: Potency [1] | Potency [16] | Potency [2] | Potency [3] | Potency [8]
active: Potency [12] 23.7 µM | Potency [4] 15 µM | Potency [6] 16.8 µM | Potency [7] 16.8 µM

COc1ccc(-c2ccc3cc(C(=O)O)ccc3c2)cc1C12CC3CC(CC(C3)C1)C2
inactive: Potency [1] | Potency [10] | Potency [2] | Potency [11] | Potency [18] | Potency [3] | Potency [4] | Potency [7] | Potency [8] | outcome [15]

C=C(C)C(=O)OCC(O)COc1ccc(C(C)(C)c2ccc(OCC(O)COC(=O)C(=C)C)cc2)cc1 (configuration not stated)
active: Potency [1] 27.3 µM | Potency [16] 21.7 µM | Potency [4] 48.6 µM | Potency [13] 30.6 µM | Potency [6] 61.1 µM
inactive: Potency [2] | Potency [11] | Potency [12] | Potency [3] | Potency [8] | outcome [15]

COCCCC/C(=N\OCCN)c1ccc(C(F)(F)F)cc1
inactive: Potency [1] | Potency [16] | Potency [2] | Potency [11] | Potency [12] | Potency [3] | Potency [5] | Potency [8] | outcome [15]
active: Potency [14] 29.8 µM | Potency [6] 13.3 µM | Potency [9] 29.8 µM

C=CC(=O)OCCn1c(=O)n(CCOC(=O)C=C)c(=O)n(CCOC(=O)C=C)c1=O
active: Potency [1] 48.6 µM | Potency [12] 10.9 µM | Potency [18] 21.7 µM | Potency [4] 5.45 µM | Potency [13] 21.7 µM
inactive: Potency [2] | Potency [3] | outcome [15] | Potency [9]

On1ccccc1=S
inactive: Potency [11] | Potency [3] | Potency [9]
active: Potency [1] 9.59 µM | Potency [2] 12.1 µM | Potency [12] 1.71 µM | Potency [18] 3.03 µM | Potency [4] 0.762 µM | Potency [14] 0.428 µM | Potency [6] 0.539 µM
